Results as given in PubChem BioAssay (EPA / NIEHS).
Several values for one entry are separate records, joined by “and”; a condition that tells them apart may be missing. Equal entries are not always repeated. Results filed as inconclusive are left out. Activity calls are given as the source filed them. Rule for the calls, unless noted: active = hit-call score of the fitted dose curve at least 0.9, where 1 is the maximum; inactive = score below 0.9.

test: CCTE_Harrill_HTTr_Apoptosis_MCF7: CCTE's 6-hour Apoptosis Assessment for the High-Throughput Transcriptomics (HTTr) Platform, in MCF-7 cells cultured in DMEM + 10% fetal bovine serum, Harrill Lab (AID 2284011)
Procedure, shortened: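 MCF-7 cells in DMEM + 10% fetal bovine serum were exposed to chemicals for 6 hours over an eight-point dilution series. Caspase-3/7 activation was imaged by high content imaging with CellEvent Caspase 3/7 Green; bidirectional fitting used DMSO as baseline.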

Row | Structure (SMILES) | outcome | AC50
1 | CC(C)N(Cc1ccccc1)C(=O)C(C)(C)C | inactive | 
2 | C[C@]12C=CC3=C4CCC(=O)C=C4CC[C@H]3[C@@H]1CC[C@@H]2O | inactive | 
3 | c1ccc(NNc2ccccc2)cc1 | inactive | 
4 | CCCCOC(=O)c1ccccc1C(=O)OCc1ccccc1 | inactive | 
5 | O=[N+]([O-])C(Br)(CO)CO | inactive | 
6 | CC(C)(O)c1cnn2c(-c3ccc(F)c(-c4c(F)cccc4C#N)c3)cnc2n1 | inactive | 
7 | COc1cc(C=O)cc2c1[C@H](COC(N)=O)[C@]1(OC(C)=O)ON2C[C@H]2[C@@H]1N2C(C)=O | inactive | 
8 | O=P(OCCCl)(OCCCl)OCCCl | inactive | 
9 | CCCCCOC(=O)c1ccccc1C(=O)OCCCCC | inactive | 
10 | Nc1ccc(N=Nc2ccccc2)cc1 | inactive | 
11 | COC(=O)Nc1nc2ccccc2[nH]1 | inactive | 
12 | O=C(Oc1ccc(Br)cc1)N1CCN2CCC1CC2 | inactive | 
13 | CCCCCCCCn1sccc1=O |  | 45.9 µM (active)
14 | ClCCOCCCl | inactive | 
15 | CCN(CC)N=O | inactive | 
16 | C[N+](C)(C)CC1CO1 (stereo unspecified) | inactive | 

test: CCTE_Harrill_HTTr_CellCount_MCF7: CCTE's Cell Proliferation Assessment for the High-Throughput Transcriptomics (HTTr) Platform, Harrill Lab (AID 2284012; active = hit-call score of the fitted dose curve at least 0.9, where 1 is the maximum;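 note: count of Hoechst-stained nuclei per well by high-content imaging in MCF-7 cells; cells exposed to compound for six hours; intended direction is loss of nuclei count meaning fewer cells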)
Procedure, shortened: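 Nuclei counting (Hoechst, high content imaging) in MCF-7 after a 6 h treatment at eight concentrations. Activity fitted bidirectionally, DMSO as negative control.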

Row | Structure (SMILES) | outcome | AC50
17 | ClC1=C(Cl)C2(Cl)C3C(Cl)C=CC3C1(Cl)C2(Cl)Cl (stereo unspecified) | inactive | 
18 | Clc1ccc(C(c2ccc(Cl)cc2)C(Cl)(Cl)Cl)cc1 | inactive | 
19 | N#CC(Br)Br | inactive | 
20 | C[C@]12C=CC3=C4CCC(=O)C=C4CC[C@H]3[C@@H]1CC[C@@H]2O | inactive | 
21 | c1ccc(NNc2ccccc2)cc1 | inactive | 
22 | c1ccc(N=Nc2ccccc2)cc1 | inactive | 
23 | CCCCOC(=O)c1ccccc1C(=O)OCc1ccccc1 | inactive | 
24 | O=[N+]([O-])C(Br)(CO)CO | inactive | 
25 | CC(C)(C)C(O)(CCc1ccc(Cl)cc1)Cn1cncn1 (stereo unspecified) | inactive | 
26 | CC(C)(O)c1cnn2c(-c3ccc(F)c(-c4c(F)cccc4C#N)c3)cnc2n1 | inactive | 
27 | COc1cc(C=O)cc2c1[C@H](COC(N)=O)[C@]1(OC(C)=O)ON2C[C@H]2[C@@H]1N2C(C)=O | inactive | 
28 | O=P(OCCCl)(OCCCl)OCCCl | inactive | 
29 | CCCCCOC(=O)c1ccccc1C(=O)OCCCCC | inactive | 
30 | Nc1ccc(N=Nc2ccccc2)cc1 | inactive | 
31 | COC(=O)Nc1nc2ccccc2[nH]1 | inactive | 
32 | CCC[CH2][Sn]([Cl])([CH2]CCC)[CH2]CCC |  | 17.2 µM (active)
33 | Clc1ccc(C(c2ccc(Cl)cc2)C(Cl)Cl)cc1 | inactive | 
34 | CCCCCCCCn1sccc1=O |  | 50 µM (active)
35 | O=[N+]([O-])c1ccc(Oc2ccc(Cl)cc2Cl)cc1 | inactive | 
36 | [Cl-].[Cl-].[Hg+2] | inactive | 
37 | O=C(N[C@H](c1ccccc1)[C@@H]1CN2CCC1CC2)c1c(Cl)ccc(C(F)(F)F)c1Cl | inactive | 
38 | CCN(CC)CCO | inactive | 
39 | CCN(CC)N=O | inactive | 
40 | CC(C)COC(=O)c1ccccc1C(=O)OCC(C)C | inactive | 
41 | ClC1=C(Cl)[C@]2(Cl)[C@H]3[C@H]([C@@H]4C=C[C@H]3C4)[C@@]1(Cl)C2(Cl)Cl | inactive | 
42 | Cc1ccc(N)c(N)c1 | inactive | 

test: CCTE_Shafer_MEA_acute_burst_number: CCTE's Neural Acute Assay for Single-Electrode Bursts, Shafer Lab (AID 2284013)
Procedure, shortened: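 Spontaneous network activity of primary rat cortical neurons was recorded extracellularly on microelectrode arrays at 37 C, with 40-min periods before and during exposure to 0.03-40 uM compound on DIV 13 or 15.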

Row | Structure (SMILES) | outcome | AC50
43 | CC(C)(OOC(C)(C)c1ccccc1)c1ccccc1 | inactive | 
44 | ClC1=C(Cl)C2(Cl)C3C(Cl)C=CC3C1(Cl)C2(Cl)Cl (stereo unspecified) |  | 20 µM (active)
45 | Clc1ccc(C(c2ccc(Cl)cc2)C(Cl)(Cl)Cl)cc1 | inactive | 
46 | N#CC(Br)Br | inactive | 
47 | c1ccc(NNc2ccccc2)cc1 | inactive | 
48 | c1ccc(N=Nc2ccccc2)cc1 | inactive | 
49 | CCCCOC(=O)c1ccccc1C(=O)OCc1ccccc1 |  | 2.71 µM (active)
50 | O=[N+]([O-])C(Br)(CO)CO | inactive | 
51 | CC(C)(C)C(O)(CCc1ccc(Cl)cc1)Cn1cncn1 (stereo unspecified) |  | 3.5 µM (active)
52 | CC(C)(O)c1cnn2c(-c3ccc(F)c(-c4c(F)cccc4C#N)c3)cnc2n1 |  | 1.18 µM (active)
53 | Cc1cc(N=Nc2ccccc2C)ccc1N | inactive | 
54 | O=P(OCCCl)(OCCCl)OCCCl | inactive | 
55 | CCCCCOC(=O)c1ccccc1C(=O)OCCCCC |  | 5.2 µM (active)
56 | COC(=O)Nc1nc2ccccc2[nH]1 | inactive | 
57 | CCC[CH2][Sn]([Cl])([CH2]CCC)[CH2]CCC |  | 40 nM (active) and 66.5 nM (active)
58 | O=C(Oc1ccc(Br)cc1)N1CCN2CCC1CC2 | inactive | 
59 | Clc1ccc(C(c2ccc(Cl)cc2)C(Cl)Cl)cc1 |  | 2.56 µM (active)
60 | CCCCCCCCn1sccc1=O | inactive | 
61 | CCC(C)c1ccc(O)cc1 (stereo unspecified) | inactive | 
62 | O=[N+]([O-])c1ccc(Oc2ccc(Cl)cc2Cl)cc1 | inactive | 
63 | [Cl-].[Cl-].[Hg+2] | inactive | 
64 | O=C(N[C@H](c1ccccc1)[C@@H]1CN2CCC1CC2)c1c(Cl)ccc(C(F)(F)F)c1Cl |  | 1.68 µM (active)
65 | ClCCOCCCl | inactive | 
66 | CCN(CC)CCO | inactive | 
67 | CCN(CC)N=O | inactive | 
68 | CC(C)COC(=O)c1ccccc1C(=O)OCC(C)C | inactive | 
69 | C[N+](C)(C)CC1CO1 (stereo unspecified) | inactive | 
70 | ClC1=C(Cl)[C@]2(Cl)[C@H]3[C@H]([C@@H]4C=C[C@H]3C4)[C@@]1(Cl)C2(Cl)Cl | inactive | 
71 | Cc1ccc(N)c(N)c1 | inactive | 
